Assay results taken from PubChem BioAssay (NCI).
About 83,000 compounds went through this panel and 20% of them were active in at least one assay; those are over-represented in the sample as a whole.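 Each cell line was grown in a 96-well plate and treated with one concentration of compound for 48 hours. Values below 10 were considered active.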 Active and inactive are the calls of the source.

Legend:
Assay in all cases: NCI-60 one-dose screen, 48 h (100 = growth as untreated, 0 = no growth, -100 = all killed)
Settings in all cases: 10 µM unless noted
T-47D breast = system: T-47D breast
BT-549 breast = system: BT-549 breast
MDA-MB-435 melanoma = system: MDA-MB-435 melanoma
SW-620 colon = system: SW-620 colon
MCF7 breast = system: MCF7 breast
HCT-116 colon = system: HCT-116 colon
HCC-2998 colon = system: HCC-2998 colon
KM12 colon = system: KM12 colon

Measured: growth

CCOC(=O)c1c(C)nc2c(c1N)CC(=O)N2Cc1ccc(OC)cc1
inactive: T-47D breast 32.2% | BT-549 breast 18.5% | MDA-MB-435 melanoma 88.3% | SW-620 colon 77.6% | MCF7 breast 37.5% | HCT-116 colon 12.6% | HCC-2998 colon 51.1% | KM12 colon 58%

Fc1ccc2[nH]cc(-c3nc(-c4c[nH]c5ccncc45)cs3)c2c1
inactive: BT-549 breast 70%
active: T-47D breast -30.3% | MDA-MB-435 melanoma -75.3% | SW-620 colon -63.5% | MCF7 breast -46.7% | HCT-116 colon -85.6% | HCC-2998 colon -74.3% | KM12 colon -67.1%

C=C(C)[C@@H]1CC[C@]2(C)[C@H](CC=C3[C@@H]4CC(C)(C)CC[C@]4(CO)CC[C@]32C)[C@@]1(C)CCCN
active: T-47D breast -26.5% | MDA-MB-435 melanoma -84% | SW-620 colon -81.9% | MCF7 breast -41.4% | HCT-116 colon -79.6% | HCC-2998 colon -76% | KM12 colon -53.9%
inactive: BT-549 breast 64.6%

Nc1nc(N)c2c(n1)NC(c1cccc(Nc3ccnc4cc(C(F)(F)F)ccc34)c1)CC(c1ccc(Br)cc1)=N2 (stereo not drawn)
inactive: T-47D breast 68.9% | BT-549 breast 114% | SW-620 colon 31.1% | MCF7 breast 17.3% | HCT-116 colon 16.2% | HCC-2998 colon 55.1% | KM12 colon 28.3%
active: MDA-MB-435 melanoma -25.8%

CN(Cc1ccccc1)c1nc(Cl)c(C2CC(c3ccccc3)=NN2c2ccccc2)s1 (stereo not drawn)
inactive: T-47D breast 71.9% | BT-549 breast 118% | MDA-MB-435 melanoma 98% | SW-620 colon 101% | MCF7 breast 82.4% | HCT-116 colon 77.7% | HCC-2998 colon 93% | KM12 colon 89.7%

NS(=O)(=O)c1ccc(C(=O)NN2C(=O)c3c(Br)c(Br)c(Br)c(Br)c3C2=O)cc1
inactive: T-47D breast 83.1% | BT-549 breast 106% | MDA-MB-435 melanoma 103% | SW-620 colon 101% | MCF7 breast 81.4% | HCT-116 colon 99.7% | HCC-2998 colon 111% | KM12 colon 97.5%

CN(C)c1ccc(/C=C(\C#N)c2cc3ccccc3[nH]2)cc1
active: MDA-MB-435 melanoma -25.4%
inactive: T-47D breast 36.1% | BT-549 breast 42.4% | SW-620 colon 13.2% | MCF7 breast 19.9% | HCT-116 colon 11.5% | HCC-2998 colon 45.5% | KM12 colon 24.9%

COc1ccccc1N(C(C)=O)C1=C(Cl)C(=O)c2ccccc2C1=O
active: T-47D breast -33.1% | BT-549 breast -4.47% | MDA-MB-435 melanoma -13.3% | SW-620 colon -65.2% | HCT-116 colon -29.1% | KM12 colon -11.4%
inactive: MCF7 breast 11.8% | HCC-2998 colon 19.5%

C/C(Cc1ccc(Cl)cc1)=C(\c1ccc(OCCCN(C)C)cc1)c1ccc(OC(=O)Cc2ccccc2)cc1
inactive: T-47D breast 71.3% | BT-549 breast 117% | MDA-MB-435 melanoma 107% | SW-620 colon 108% | MCF7 breast 57.9% | HCT-116 colon 104% | HCC-2998 colon 107% | KM12 colon 94.7%

O=C(c1c[nH]c2ccccc12)c1n[nH]c(=S)n1-c1cccc(Br)c1
inactive: T-47D breast 26.1% | BT-549 breast 120% | MDA-MB-435 melanoma 102% | SW-620 colon 94.6% | MCF7 breast 33.4% | HCT-116 colon 89.7% | HCC-2998 colon 38.8% | KM12 colon 50.7%

CNC1=CC(=O)c2c(C(=O)OC)c(C)[n+]([O-])c(C)c2C1=O
active: MDA-MB-435 melanoma -17.3%
inactive: T-47D breast 52.4% | BT-549 breast 88.3% | SW-620 colon 42.5% | MCF7 breast 57% | HCT-116 colon 16% | HCC-2998 colon 50.1% | KM12 colon 61.3%

O=C(CN1CCN(c2cc3c(cc2F)c(=O)c(C(=O)O)cn3C2CC2)CC1)N/N=C/c1ccco1
inactive: T-47D breast 86.8% | BT-549 breast 95.2% | MDA-MB-435 melanoma 102% | SW-620 colon 99.6% | MCF7 breast 87.1% | HCT-116 colon 97.1% | HCC-2998 colon 107% | KM12 colon 102%

Cc1ccc(C)c2c(C)c(C(=O)Nc3cccc(-n4cccn4)c3)oc12
active: T-47D breast 7.95% [50 µM]
inactive: BT-549 breast 61.5% [50 µM] | MDA-MB-435 melanoma 69.9% [50 µM] | SW-620 colon 70.2% [50 µM] | MCF7 breast 13.2% [50 µM] | HCT-116 colon 50.7% [50 µM] | HCC-2998 colon 81.2% [50 µM] | KM12 colon 56.3% [50 µM]

NC1(CO)COC(c2ccccc2)OC1 (stereo not drawn)
inactive: T-47D breast 103% | BT-549 breast 124% | MDA-MB-435 melanoma 117% | SW-620 colon 111% | MCF7 breast 111% | HCT-116 colon 115% | HCC-2998 colon 126% | KM12 colon 107%

CN(C)CCCC1(c2ccc(F)cc2)OCc2cc(-c3cc4ccccc4s3)ccc21 (stereo not drawn)
inactive: BT-549 breast 80.1%
active: T-47D breast -2.98% | MDA-MB-435 melanoma -84.4% | SW-620 colon -70% | MCF7 breast -53.5% | HCT-116 colon -80.6% | HCC-2998 colon -78.4% | KM12 colon -72.1%

COc1ccc(C#Cc2ccc(=O)oc2-c2cc(OC)c(OC)c(OC)c2)cc1O
active: MDA-MB-435 melanoma 0.895% | HCC-2998 colon 9.46%
inactive: T-47D breast 45.2% | BT-549 breast 44.8% | SW-620 colon 31.2% | MCF7 breast 16% | HCT-116 colon 14.9% | KM12 colon 26.8%

CCN1C(=O)N(CC)C2C1NC(=S)N2/N=C/c1ccc(OC)cc1 (stereo not drawn)
inactive: T-47D breast 49.8% | BT-549 breast 59.4% | SW-620 colon 25.6% | MCF7 breast 22.5% | HCT-116 colon 24.7% | HCC-2998 colon 67.8% | KM12 colon 31.2%
active: MDA-MB-435 melanoma -13.7%

COc1ccc(-c2ccc(-c3ccc(C(=N)N)nc3)s2)cc1Cl
inactive: BT-549 breast 77.9%
active: T-47D breast -28.6% | MDA-MB-435 melanoma -90.3% | SW-620 colon -79.8% | MCF7 breast -70% | HCT-116 colon -65.5% | HCC-2998 colon -43.8% | KM12 colon -86%

C=C(CNCCc1ccc(O)cc1)[C@@H]1CC[C@]2(CO)CC[C@]3(C)[C@H](CC[C@@H]4[C@@]5(C)CCC(=O)C(C)(C)[C@@H]5CC[C@]43C)[C@@H]12
active: MDA-MB-435 melanoma 2.13% | SW-620 colon -49.8% | MCF7 breast -1.07% | HCT-116 colon -86.1% | KM12 colon 1.19%
inactive: T-47D breast 42.2% | BT-549 breast 79.5% | HCC-2998 colon 17.3%

CN(C)c1ccc(-c2nc(-c3ccccc3)c(-c3ccccc3)[nH]2)cc1
inactive: T-47D breast 79.3% | BT-549 breast 104% | MDA-MB-435 melanoma 89.7% | SW-620 colon 108% | MCF7 breast 83.1% | HCT-116 colon 86.7% | HCC-2998 colon 117% | KM12 colon 96.1%

CN1CCN(c2ccc(NC(=O)c3cncnc3Nc3ccc(OCc4cccc(F)c4)c(Cl)c3)cc2)CC1
inactive: T-47D breast 72.9% | BT-549 breast 102% | MCF7 breast 13.4% | HCT-116 colon 17.4% | HCC-2998 colon 71.5% | KM12 colon 75.8%
active: MDA-MB-435 melanoma -72.3% | SW-620 colon -30.5%

N#Cc1ccc(O)c(C2=NCC(Cc3ccccc3)O2)c1 (stereo not drawn)
active: T-47D breast -1.96%
inactive: BT-549 breast 37.7% | MDA-MB-435 melanoma 64.5% | SW-620 colon 40.2% | MCF7 breast 39% | HCT-116 colon 14.9% | HCC-2998 colon 72.3% | KM12 colon 40.9%

Cc1ccc(S(=O)(=O)c2nc(-c3ccccc3)oc2Sc2nc3ccccc3s2)cc1
inactive: T-47D breast 62.7% | BT-549 breast 17.6% | MDA-MB-435 melanoma 54.7% | SW-620 colon 54.7% | MCF7 breast 58% | HCC-2998 colon 107% | KM12 colon 97.2%
active: HCT-116 colon -1.16%

CSc1nn2c(-c3ccc4ccccc4c3)ccnc2c1C#N
inactive: T-47D breast 18.8% | BT-549 breast 44% | HCC-2998 colon 52.2%
active: MDA-MB-435 melanoma -63.6% | SW-620 colon 9.09% | MCF7 breast 10% | HCT-116 colon -38.1% | KM12 colon 5.75%

CC1(C)CC(=O)c2c(nn(-c3ccc(Br)cc3)c2-c2cn(-c3ccccc3)nc2-c2cccnc2)C1
inactive: T-47D breast 70.8% | BT-549 breast 86.9% | MDA-MB-435 melanoma 105% | SW-620 colon 91.4% | MCF7 breast 75.2% | HCT-116 colon 85% | HCC-2998 colon 106% | KM12 colon 97.1%

O=C(C1=Cc2cc3ccccc3n2Cc2cnnn21)c1ccc(O)cc1
inactive: T-47D breast 44.9% | BT-549 breast 54.8% | SW-620 colon 28.7% | MCF7 breast 34.3% | HCT-116 colon 46.4% | HCC-2998 colon 83.8% | KM12 colon 29.5%
active: MDA-MB-435 melanoma -7.67%

CCNC(=O)Oc1ccc(/C(=C(/C)Cc2ccc(OC)cc2)c2ccc(OCCN3CCCCC3)cc2)cc1
inactive: T-47D breast 42.5% | BT-549 breast 92.5% | MDA-MB-435 melanoma 68.1% | SW-620 colon 77.8% | MCF7 breast 29.9% | HCT-116 colon 49.2% | HCC-2998 colon 67.9% | KM12 colon 67.8%

C=C(CNCCO)[C@@H]1CC[C@]2(CO)CC[C@]3(C)[C@H](CC[C@@H]4[C@@]5(C)CCC(N)C(C)(C)[C@@H]5CC[C@]43C)[C@@H]12 (stereo partly drawn)
inactive: BT-549 breast 65% | KM12 colon 25.2%
active: T-47D breast -47.7% | MDA-MB-435 melanoma -44% | SW-620 colon 7.71% | MCF7 breast -29.9% | HCT-116 colon 7.75% | HCC-2998 colon -37.2%

COc1cccc(C(=O)NNc2nc(Cl)nc(Cl)n2)c1
inactive: T-47D breast 91.6% | BT-549 breast 103% | MDA-MB-435 melanoma 105% | SW-620 colon 107% | MCF7 breast 82.8% | HCT-116 colon 108% | KM12 colon 105%

C[C@@H]1O[C@@H](O[C@@H]2C[C@H](c3ccc4c(c3O)C(=O)C3=C(C4=O)[C@@]4(O)C(=O)C[C@](C)(O)C[C@@]4(O)C=C3)O[C@H](C)[C@H]2O)CC[C@@H]1O[C@H]1C[C@@H](O)[C@H](O)[C@@H](C)O1
inactive: T-47D breast 78.7% | BT-549 breast 100% | MDA-MB-435 melanoma 106% | SW-620 colon 94.4% | MCF7 breast 86.4% | HCT-116 colon 91.1% | KM12 colon 101%
